Shown are actives, neighbours in structure and some others; about 5.4% of the full set was active somewhere.
HSF-1 act: increases HSF-1 driven luciferase reporter signal | NIH3T3-HGL HSF-1 luciferase reporter, MG132, 8 h; 100% = twice DMSO control signal | activation, % at 9 µM | 300,000 tested, 1.7% active | AID 504408;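 active = mean replicate activation of at least 50% with a set share of replicates each reaching 50%; inconclusive = only one of those two conditions met; inactive = mean below 50% and too few replicates reaching it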
FXN GAA850 act: increases GAA850 frataxin promoter reporter activity | HEK293 lucGAA850 FXN promoter luciferase reporter, 24 h; percent of 10 µM SAHA response | activation, % at 6 µM | 360,000 tested, 0.56% active;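 active = activation above the average of all compounds screened plus 3 SD, cutoff fixed separately per campaign, cut at about 7.5% in these data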
HSF1 inhib: HSF1 inhibition. NIH3T3-HGL HSE-luciferase, MG132-induced, luminescence 8 h; active compounds read low. 300,000 tested, 0.77% active. activity change, negative = inhibition, % at 7.5 µM (by protocol);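 active = more than half of replicate wells show activity change below -50%, luminescence cut by over half; inconclusive = some wells, but at most half, below -50%; inactive = no replicate well below -50%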;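 note: luciferase reports HSF-1 transcriptional activity via heat shock element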
NR0B1 inh: inhibits human nuclear receptor DAX1; P51843; HEK293 Gal4-DAX1 luciferase reporter, luminescence; inhibition, % at 6.75 µM; 340,000 tested, 0.99% active; AID 504766;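 active = inhibition above the mean over all tested compounds plus 3 SD, cut at about 4.2% in these data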;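 note: inhibition shows as a rise in luminescence from relieved DAX1 repression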
AHR act: human AHR activation; P35869; AHR-responsive luciferase reporter cells, luminescence; activation, % at 5 µM; 320,000 tested, 2.5% active; in the data active = activation above about 47%
Target sequence (P35869 whole entry, looked up): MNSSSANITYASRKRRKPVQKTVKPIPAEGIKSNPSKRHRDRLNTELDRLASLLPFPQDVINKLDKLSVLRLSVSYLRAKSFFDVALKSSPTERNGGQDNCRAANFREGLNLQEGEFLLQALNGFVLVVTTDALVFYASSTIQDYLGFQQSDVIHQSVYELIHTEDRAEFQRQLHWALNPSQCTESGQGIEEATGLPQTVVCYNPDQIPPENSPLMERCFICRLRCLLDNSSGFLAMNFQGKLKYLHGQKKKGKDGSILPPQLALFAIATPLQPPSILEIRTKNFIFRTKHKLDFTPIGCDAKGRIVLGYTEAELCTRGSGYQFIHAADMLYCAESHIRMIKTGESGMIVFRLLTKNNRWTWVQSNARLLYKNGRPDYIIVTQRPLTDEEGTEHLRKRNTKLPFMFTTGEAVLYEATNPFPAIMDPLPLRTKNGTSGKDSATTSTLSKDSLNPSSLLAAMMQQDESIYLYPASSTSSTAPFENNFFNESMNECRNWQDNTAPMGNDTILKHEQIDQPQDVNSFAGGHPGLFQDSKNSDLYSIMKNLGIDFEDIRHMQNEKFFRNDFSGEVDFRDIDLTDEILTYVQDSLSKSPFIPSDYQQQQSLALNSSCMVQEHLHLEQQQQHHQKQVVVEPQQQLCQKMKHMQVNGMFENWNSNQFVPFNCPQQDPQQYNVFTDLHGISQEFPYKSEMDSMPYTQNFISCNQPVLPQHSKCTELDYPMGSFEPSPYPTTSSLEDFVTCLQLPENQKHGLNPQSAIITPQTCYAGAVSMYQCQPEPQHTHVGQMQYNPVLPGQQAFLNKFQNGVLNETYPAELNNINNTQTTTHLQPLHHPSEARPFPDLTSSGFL
Hits are given with their value; . = inactive; ? = inconclusive; / = no result given.

SMILES	HSF-1 act	FXN GAA850 act	HSF1 inhib	NR0B1 inh	AHR act
COc1ccc(-c2ccc3oc(-c4ccsc4)c(-c4ccc(OC)cc4)c3c2)cc1	.	.	.	.	.
COc1cc(OC)cc(C(=O)NC(=S)NCc2ccco2)c1	121	.	.	.	64
COc1ccc(-c2cn3cc(C)ccc3n2)cc1Br	66	.	.	.	.
CC(C)COc1ccc(CNC(=S)N/N=C/c2ccc([N+](=O)[O-])cc2)cc1	.	.	.	.	.
Cn1c(-c2ccccc2)n[nH]c1=S	.	.	.	.	.
O=C(CC1SC(=O)N(Cc2cccc3ccccc23)C1=O)Nc1nccs1 (stereo not given)	.	.	.	.	71
O=C(NNC(=O)c1cccc2ccccc12)c1ccccc1O	.	.	.	.	.
O=C(Nc1ccc(N2CCCCCC2)cc1)c1ccccc1Cl	60	.	.	.	.
COc1ccc(OCC(=O)Nc2ccc3c(c2)nc(CCN2CCN(C)CC2)n3C)cc1	53	.	.	.	.
NNC(=O)c1ccc(COc2ccc([N+](=O)[O-])cc2)o1	.	.	.	.	.
CC1CCCN(C(=S)Nc2ccc(Nc3ccccc3)cc2)C1 (stereo not given)	93	.	.	/	.
Cc1nc2ccn(Cc3ccccc3)c(=O)c2cc1C(=O)N1CCN(c2ccccc2)CC1	.	.	.	.	.
O=C(Nc1ccccc1)c1ccc(CSc2ncccn2)cc1	87	.	.	.	.
COc1cc(C2C3=C(CC(C)(C)CC3=O)Nc3c2c(=O)[nH]c(=O)n3Cc2ccccc2)ccc1O (stereo not given)	.	.	.	4.3	.
Cc1ccccc1NCC(=O)N=Nc1c(O)[nH]c2ccc([N+](=O)[O-])cc12	/	.	/	.	.
Cc1cc(C)nc(Sc2nc(Cl)nc(N(c3ccccc3)c3ccccc3)n2)n1	54	.	.	.	.
COc1ccccc1CNc1ncc(-c2ccc(F)cc2)n1C	.	.	.	.	72.7
CCCCN(C)CCCNC(=O)CS(=O)Cc1nc(-c2ccc(OC)c(OC)c2)oc1C (stereo not given)	.	.	.	.	.
Cc1cccc(CNC(=O)CCc2nnc(C3CCCCC3)o2)c1	.	.	.	.	.
COc1cc2c(cc1[N+](=O)[O-])n(C(C)C)c(=O)n2C(C)C	.	.	.	5.5	.
Cc1ccc(-c2cnn(-c3cccc([N+](=O)[O-])c3)c2N)cc1	60	.	.	.	.
COc1ccc(S(=O)(=O)N/N=c2\oc3c(OC)cccc3cc2S(=O)(=O)c2ccc(C)cc2)cc1OC	86	.	.	.	.
Cc1sc2ncnc(N3CCC(C(=O)Nc4nc(-c5cccs5)cs4)CC3)c2c1C	.	.	-54	.	.
O=C(NNc1cccc(Cl)n1)C1CC1	.	.	.	.	.
O=C(Nc1ccc(N2CCCCC2)cc1)c1ccccn1	.	.	-67	.	.
SMILES	HSF-1 act	FXN GAA850 act	HSF1 inhib	NR0B1 inh	AHR act
CC(NCC(=O)Nc1cc(S(=O)(=O)N2CCOCC2)ccc1N1CCOCC1)c1ccco1 (stereo not given)	/	.	/	.	.
CN1CCN(c2ccccc2NC(=O)c2ccc(-c3ccc(Cl)c(Cl)c3)o2)CC1	.	.	.	.	63
Cc1c(Cc2ccccc2)sc(/N=C/c2c(O)ccc3ccccc23)c1C(N)=O	.	.	-57.6	.	.
CC1Nc2ncnc(N3CCN(c4ccccn4)CC3)c2N(Cc2ccccc2)C1=O (stereo not given)	.	.	.	.	.
Cc1cccn2c(=O)nc(SCC(=O)Nc3ccc4c(c3)OCCO4)nc12	.	.	.	.	.
C=CCn1c(N)c(C(=O)Nc2ccc(C)cc2)sc1=S	.	.	.	.	.
Cc1ccc(CN2CCN(/N=C/c3cccs3)CC2)cc1	.	.	.	.	.
COc1cc(NC(=O)CC(C)S(=O)(=O)c2ccc3c(c2)NC(=O)CO3)cc(OC)c1OC (stereo not given)	54.7	.	.	.	.
O=C(NCc1ccccc1Cl)c1csc(COCCO)n1	/	.	/	/	/
Cc1ccc2[nH]c3c(N4CCOCC4)ncnc3c2c1	.	.	.	.	73
COc1cc2ccccc2cc1C(=O)NC1CCCC1	/	.	/	.	77.4
CC(=O)[C@H]1[C@H](c2cccc(Cl)c2)C(C#N)(C#N)[C@@H]2c3ccccc3C=CN21	.	/	.	/	101
Cc1c(C(=O)Nc2ccc(Cl)cc2)c2ccccn2c1CCc1ccncc1	66	.	.	.	87
COc1ccc(CN2CCC(C(=O)Nc3ccc(Oc4cccnc4)cc3)CC2)c(C)c1C	.	.	-83	.	.
NS(=O)(=O)c1ccc(NNC(=O)c2ccccc2C(=O)O)cc1	.	.	.	/	48
CC(C)CN1C(=O)NC(NS(=O)(=O)c2ccc(N)cc2)(C(F)(F)F)C1=O (stereo not given)	.	.	.	.	.
Cc1cc(C(=O)NCCC2=CCCCC2)no1	51	.	.	.	.
O=C(O)c1ccc(-c2ccc(-c3ccccc3)cc2)s1	.	.	-51	.	.
C[C@H](NC(=O)Cc1cccc2ccccc12)C(=O)N1CCOCC1	/	.	/	.	.
COc1cc(NC(=O)n2ncc3cc(Cl)ccc32)cc(OC)c1	.	.	.	.	.
CCOC(=O)CN1C(=O)/C(=C/c2cccc(Br)c2)Oc2ccccc21	.	.	.	.	.
Cc1cccc(Cc2nnc(CCC(=O)N(C)CCc3ccccc3)o2)c1	64.2	.	.	.	.
Cc1oc2cc(O)ccc2c(=O)c1Oc1ccccc1	.	.	.	.	.
O=C(NC1CCCCC1)c1ccc2ccccc2c1	/	.	/	4.8	/
Cc1cc(C(=O)CCl)c(C)n1CCc1ccccc1	.	/	.	/	61
SMILES	HSF-1 act	FXN GAA850 act	HSF1 inhib	NR0B1 inh	AHR act
COc1ccc(N=Cc2nc(-c3ccccc3)oc2OC(C)=O)cc1	.	.	.	.	.
COc1ccc(CN(C)C(=O)c2ccncc2)c(OC)c1	.	.	.	.	.
CCOC(=O)CSc1nc2c(cnn2-c2ccc(Cl)cc2)c(=O)[nH]1	.	.	.	.	.
CCCCNC(=O)N1CCN(c2ccnc3cc(Cl)ccc23)CC1	.	.	.	.	.
O=C(COC(=O)/C=C/c1cccc(C(F)(F)F)c1)NC1CCS(=O)(=O)C1 (stereo not given)	/	.	/	.	.
CCCn1c(N)c(C(=O)COC(=O)CCNS(=O)(=O)c2ccccc2F)c(=O)[nH]c1=O	.	.	.	.	.
COc1cc(CC(=O)O)c([N+](=O)[O-])cc1OC	.	.	.	.	.
COc1ccc(C(=O)Nc2ccc3c(c2)Cc2ccccc2-3)cc1	.	.	.	.	.
Cc1ccccc1N/N=C/c1c(C)nc2ccccn12	.	.	.	.	.
CCOc1ccc(NC(=O)C(C)NS(=O)(=O)c2ccc(NC(C)=O)cc2)cc1 (stereo not given)	.	.	-67	.	.
CCc1noc(C)c1C(=O)N1CCN(c2ccc([N+](=O)[O-])cc2)CC1	/	.	/	.	/
